# Source: PubChem BioAssay (NCATS)
# Records with an inconclusive call do not appear. Entries that show only a call come without a potency. Unmarked numbers belong to inactive results. Calls of active or inactive are those of the source. Calls come from the whole dose curve; as a rule, active = well fitted curve in the direction sought with a large enough effect; inconclusive = small, poorly fitted or top-dose-only effect, or another doubt; inactive = no such curve, though single readings can be large; an effect the other way counts as inactive or inconclusive.
# Key:
# [1] = NS1 protein of Zika virus - qHTS assay to identify small molecule inhibitors in human HEK 293 cells (AID 1347053); note: nearly all actives have a fitted effect of over 55% in size; note: potency is the fitted concentration of half-maximal effect
# Summary of the method: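 HEK 293; 20 h pre-culture, 37 C/5% CO2; cpd 1 h pre-infection; ZIKV MR766, MOI = 0.5, 24 h, 37 C; TR-FRET NS1 readout (two anti-NS1 Abs); norm. to no-virus vs infected.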
# [2] = qHTS of pediatric cancer cell lines to identify multiple opportunities for drug repurposing: Primary screen for TC32 cells (AID 1347089); note: nearly all actives have a fitted effect of over 60% in size; note: potency is the fitted concentration of half-maximal effect
# Summary of the method: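 TC32 cells, 500-1,000/well in growth medium, compound-treated 48 h at 37 °C; viability from CellTiter-Glo luminescence. Primary screen: MIPE 11-point (0.78 nM–46 µM final), NPC 8-point (0.59 nM–46 µM final); confirmatory at 11-point dilutions.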
# [3] = qHTS of pediatric cancer cell lines to identify multiple opportunities for drug repurposing: Primary screen for DAOY cells (AID 1347090); note: nearly all actives have a fitted effect of over 55% in size; note: potency is the fitted concentration of half-maximal effect
# Summary of the method: (§1)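 Cell viability, CellTiter-Glo luminescence; 500-1,000 cells/well, 8- or 11-point titration, 48 h compound exposure at 37 degrees C, 5% CO2. Controls: DMSO neutral, bortezomib 2.3 µM final as positive.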
# [4] = qHTS of pediatric cancer cell lines to identify multiple opportunities for drug repurposing: Primary screen for SJ-GBM2 cells (AID 1347091); note: potency is the fitted concentration of half-maximal effect
# Summary of the method: as §1
# [5] = qHTS of pediatric cancer cell lines to identify multiple opportunities for drug repurposing: Primary screen for A673 cells (AID 1347092); note: nearly all actives have a fitted effect of over 45% in size; note: potency is the fitted concentration of half-maximal effect
# Summary of the method: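 A673 cells (500-1,000 cells/well) were treated 48 hours at 37 degrees C with compounds at 11-point (0.78 nM to 46 µM) or 8-point (0.59 nM to 46 µM) dilutions. Viability read by CellTiter-Glo luminescence; concentration-response curves fitted.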
# [6] = qHTS of pediatric cancer cell lines to identify multiple opportunities for drug repurposing: Primary screen for SK-N-MC cells (AID 1347093); note: potency is the fitted concentration of half-maximal effect
# Summary of the method: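 Metabolically active cells were quantified by ATP-dependent luminescence (CellTiter-Glo, 15 min at room temperature) following 48 h treatment. Cells had been plated at 500-1,000 per well and settled for 5 h beforehand.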
# [7] = qHTS of pediatric cancer cell lines to identify multiple opportunities for drug repurposing: Primary screen for BT-37 cells (AID 1347094); note: potency is the fitted concentration of half-maximal effect
# Summary of the method: (§2)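 Primary screen of approved and investigational compounds on cells in growth media at 37 degrees C, 5% CO2. MIPE set at 11-point and NPC set at 8-point dilutions; viability scored by ATP-based luminescence at 48 hours.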
# [8] = qHTS of pediatric cancer cell lines to identify multiple opportunities for drug repurposing: Primary screen for NB-EBc1 cells (AID 1347095); note: potency is the fitted concentration of half-maximal effect
# Summary of the method: as §2
# [9] = qHTS of pediatric cancer cell lines to identify multiple opportunities for drug repurposing: Primary screen for U-2 OS cells (AID 1347096); note: nearly all actives have a fitted effect of over 50% in size
# Summary of the method: (§3)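 Cells (500-1,000/well) rested 5 h, then received compounds for 48 h; metabolically active cells were measured by CellTiter-Glo luminescence. Final concentrations spanned up to 46 µM (MIPE, 11-point) or 0.59 nM-46 µM (NPC, 8-point) in primary screens, 11-point in follow-ups.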
# [10] = qHTS of pediatric cancer cell lines to identify multiple opportunities for drug repurposing: Primary screen for LAN-5 cells (AID 1347100); note: potency is the fitted concentration of half-maximal effect
# Summary of the method: as §3
# [11] = qHTS of pediatric cancer cell lines to identify multiple opportunities for drug repurposing: Primary screen for Rh18 cells (AID 1347102); note: nearly all actives have a fitted effect of over 65% in size
# Summary of the method: as §3
# [12] = qHTS of pediatric cancer cell lines to identify multiple opportunities for drug repurposing: Primary screen for OHS-50 cells (AID 1347103); note: nearly all actives have a fitted effect of over 40% in size; note: potency is the fitted concentration of half-maximal effect
# Summary of the method: as §3
# [13] = qHTS of pediatric cancer cell lines to identify multiple opportunities for drug repurposing: Primary screen for Saos-2 cells (AID 1347097); note: nearly all actives have a fitted effect of over 40% in size
# Summary of the method: as §2
# [14] = qHTS of pediatric cancer cell lines to identify multiple opportunities for drug repurposing: Primary screen for SK-N-SH cells (AID 1347098); note: nearly all actives have a fitted effect of over 65% in size
# Summary of the method: as §3
# [15] = qHTS of pediatric cancer cell lines to identify multiple opportunities for drug repurposing: Primary screen for NB1643 cells (AID 1347099); note: nearly all actives have a fitted effect of over 50% in size
# Summary of the method: as §2
# [16] = qHTS of pediatric cancer cell lines to identify multiple opportunities for drug repurposing: Primary screen for BT-12 cells (AID 1347101); note: nearly all actives have a fitted effect of over 25% in size
# Summary of the method: as §3
Compound,Potency [1],Potency [2],Potency [3],Potency [4],Potency [5],Potency [6],Potency [7],Potency [8],Potency [9],Potency [10],Potency [11],Potency [12],Potency [13],Potency [14],Potency [15],Potency [16]
Nc1nc(Cl)nc2c1ncn2[C@@H]1O[C@H](CO)[C@@H](O)[C@@H]1F,4470 nM (active),264 nM (active),422 nM (active),26.6 nM (active),422 nM (active),29.9 nM (active),309 nM (active),211 nM (active),inactive,335 nM (active),inactive,195 nM (active),–,–,–,–
Nc1ccc(S(=O)(=O)NCc2ccccc2)cc1,inactive,inactive,inactive,–,inactive,inactive,inactive,inactive,inactive,inactive,inactive,inactive,inactive,inactive,inactive,inactive
CCCCNc1ccc(C(=O)OCCOCCOCCOCCOCCOCCOCCOCCOCCOC)cc1,inactive,inactive,inactive,inactive,–,inactive,–,inactive,–,inactive,inactive,–,inactive,inactive,inactive,–
Cc1cc2c(OCC(CNC(C)(C)C)OC(=O)c3ccccc3)cccc2[nH]1 (stereo unspecified),inactive,inactive,inactive,–,inactive,inactive,inactive,inactive,inactive,inactive,inactive,inactive,–,inactive,inactive,inactive
O=C(O)C(Cc1cc(I)c(O)c(I)c1)c1ccccc1 (stereo unspecified),inactive,inactive,inactive,–,inactive,–,inactive,inactive,inactive,inactive,inactive,inactive,inactive,–,inactive,inactive
O=C1[C@H](CC[C@H](O)c2ccc(F)cc2)[C@@H](c2ccc(O)cc2)N1c1ccc(F)cc1,inactive,inactive,inactive,–,inactive,–,inactive,inactive,inactive,inactive,inactive,–,inactive,inactive,inactive,–
CCCCCCCCCCC[C@@H](C[C@@H]1OC(=O)[C@H]1CCCCCC)OC(=O)[C@H](CC(C)C)NC=O,inactive,inactive,inactive,–,–,–,inactive,–,inactive,inactive,inactive,–,–,inactive,inactive,inactive
CCCCNC(=O)NS(=O)(=O)c1ccc(N)cc1,inactive,inactive,–,inactive,inactive,inactive,inactive,inactive,inactive,inactive,inactive,–,inactive,inactive,inactive,inactive
